Laboratory results as given in PubChem BioAssay (NCATS).
Inconclusive results are not listed. The source made the active and inactive calls. Calls come from the whole dose curve; as a rule, active = well fitted curve in the direction sought with a large enough effect in the signal ratio; inconclusive = small, poorly fitted or top-dose-only effect, or effect the other way, or a change in a side signal; inactive = no such curve, though single readings can be large or run the other way; the % refers to the signal ratio.

Assay: Validation of Assay for Modulators of Lamin A Splicing (AID 1459);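 note: cells exposed to compound for two days before reading; ratio rise marks activators and ratio drop marks inhibitors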
Conditions: Lamin A splicing dual RFP/GFP fluorescence reporter; series mostly up to 9.22 µM
Procedure, shortened: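 Splicing correction read as GFP (500-530 nm) over DsRed2 (575-640 nm) object intensity after 48 h compound exposure of reporter HeLa S3 clones (600 cells/well, 2% FBS medium); ancitabine and cycloheximide titrations, 0.5% DMSO as vehicle.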

| SMILES | outcome |
| --- | --- |
| COc1cc(C(O)CO)ccc1O (stereo not given) | inactive |
| COc1ccccc1N1CCN(CCCNc2c(C)c(=O)n(C)c(=O)n2C)CC1 | inactive |
| CN[C@H](CC(=O)O)C(=O)O | inactive |
| CSC(N)=NCCC[C@H](N)C(=O)O | inactive |
| CN1CCN(c2nc3cc(C(F)(F)F)ccc3n3cccc23)CC1 | inactive |
| CCCC[C@@]1(C2CCCC2)Cc2cc(OCC(=O)O)c(Cl)c(Cl)c2C1=O | inactive |
| COc1cc(/C=C(\C#N)C(=O)c2ccc(O)c(O)c2)cc(I)c1O | inactive |
| O=C(O)/C(=C/c1c(C(=O)O)[nH]c2cc(Cl)cc(Cl)c12)c1ccccc1 | inactive |
| NC1(C(=O)O)CCc2cc(C(=O)O)ccc21 (stereo not given) | inactive |
| CN1CCC2(CCN3CCc4c(oc5ccccc45)C3C2)N(C)C1=O (stereo not given) | inactive |
| CC(=O)NCCc1c[nH]c2ccc(O)cc12 | inactive |
| Cc1cc2c(cc1Cl)N(C(=O)Nc1ccnc3ccccc13)CC2 | inactive |
| Cc1cccc(C)c1OCC(N)C(C)C (stereo not given) | inactive |
| O=C(O)c1cccnc1C(=O)O | inactive |
| Nc1nc2[nH]c(=O)cnc2c(=O)[nH]1 | inactive |
